Most compounds without a hit are left out; they make up all but 3.6% or so of the library.
KKLEB tox: cytotoxicity in KKLEB CF airway cells, primary screen, cytotoxicity control for CF NF-kB inhibitor project, cell-based, uHTS, fluorescence assay plates; KKLEB CF airway cells viability, ATPlite luminescence, overnight; stronger effect = lower value; cells stimulated with P. aeruginosa culture filtrate; activity change (cytotoxicity), % at 5 µM; 0.36% of 360,000 active; AID 602141, 2011;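 active means corrected activity change at or below -50% at 5 µM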
HSP90 refold inh: HSP90 inhibitors, primary screen, cell lysate, luminescence; inhibition, % at 5.6 µM; Rabbit reticulocyte lysate, luciferase refolding luminescence, 3 h; Heat shock protein HSP 90 (rabbit reticulocyte lysate; luciferase refolding); 0.91% of 290,000 active;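 active means inhibition above the screen-wide mean plus 3 SD, computed separately per campaign, cut at about 16% in these data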;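 further: inhibitors lower the luminescence because luciferase stays unfolded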
Mdm2 MdmX PPI: inhibitors of human Mdm2-MdmX association, primary screen, cell-based, luminescence, split luciferase, SaOS-2, uHTS | Protein Mdm4 (Homo sapiens) + E3 ubiquitin-protein ligase Mdm2 (Homo sapiens), … | SaOS-2 split-luciferase Mdm2/MdmX complementation | inhibition, % at 8 µM | 3% of 330,000 active | AID 485346, 2010;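 active means inhibition of at least 50% at 8 µM in the primary screen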
Target sequence (O15151 whole entry, looked up): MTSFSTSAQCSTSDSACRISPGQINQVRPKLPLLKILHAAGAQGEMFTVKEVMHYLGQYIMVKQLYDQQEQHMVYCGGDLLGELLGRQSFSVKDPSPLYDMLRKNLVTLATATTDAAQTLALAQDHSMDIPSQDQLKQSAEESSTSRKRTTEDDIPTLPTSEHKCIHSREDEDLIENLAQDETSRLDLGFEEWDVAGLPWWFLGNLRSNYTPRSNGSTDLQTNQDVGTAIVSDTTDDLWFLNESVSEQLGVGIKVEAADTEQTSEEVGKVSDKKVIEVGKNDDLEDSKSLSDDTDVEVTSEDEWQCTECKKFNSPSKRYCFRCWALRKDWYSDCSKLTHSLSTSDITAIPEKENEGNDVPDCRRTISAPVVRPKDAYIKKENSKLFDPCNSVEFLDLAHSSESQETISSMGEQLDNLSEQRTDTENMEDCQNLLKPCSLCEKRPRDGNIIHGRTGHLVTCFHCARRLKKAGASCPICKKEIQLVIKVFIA
Target sequence (Q00987 whole entry, looked up): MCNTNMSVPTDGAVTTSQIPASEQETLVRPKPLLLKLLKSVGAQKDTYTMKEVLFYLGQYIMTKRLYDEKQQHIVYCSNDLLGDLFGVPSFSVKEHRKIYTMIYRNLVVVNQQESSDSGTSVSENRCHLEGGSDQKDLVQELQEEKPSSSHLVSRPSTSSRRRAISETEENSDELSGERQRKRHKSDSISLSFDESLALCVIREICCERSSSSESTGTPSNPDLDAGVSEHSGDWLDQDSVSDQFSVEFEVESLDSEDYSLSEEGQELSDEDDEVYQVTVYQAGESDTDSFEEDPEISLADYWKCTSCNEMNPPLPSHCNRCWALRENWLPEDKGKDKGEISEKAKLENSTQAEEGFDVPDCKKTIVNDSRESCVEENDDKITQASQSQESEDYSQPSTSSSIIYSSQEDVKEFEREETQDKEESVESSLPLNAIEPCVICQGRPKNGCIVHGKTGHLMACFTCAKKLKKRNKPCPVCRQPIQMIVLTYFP
CF NFkB block: inhibitors of PAF-induced NF-kB signaling, primary screen, cell-based, GFP fluorescence, uHTS; KKLEB NF-kB-GFP reporter, GFP fluorescence overnight; inhibition, % at 5 µM; 0.86% of 360,000 active;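 active means at least 50% inhibition at 5 µM, scaled per plate between neutral and stimulator controls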;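 further: PAF is a Pseudomonas aeruginosa culture filtrate used as stimulus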
Peg3 promoter: Peg3 promoter-driven luciferase inhibitors, primary screen, cell-based, HeLa, luciferase luminescence; HeLa PEG-Prom luciferase reporter, overnight; inhibition, % at 20 µM; 1.7% of 360,000 active;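 active means inhibition of at least 50% at 20 µM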
LGR2 antag: inhibitors of bursicon-induced LGR2 CRE-luciferase signal, primary screen, cell-based, HEK293, CRE-luciferase reporter, bursicon stimulation; inhibition, % at 9.99 µM; Drosophila bursicon receptor LGR2 (rickets); bursicon-stimulated, 4 h; 0.35% of 380,000 active;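 active means drop in luminescence signal, shown as inhibition above about 50% in the replicate tests, limit read from the data, passing the limit was not always enough; inconclusive means probably only some replicates passing the limit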;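 further: agonist challenge used bursicon conditioned medium at about half maximal strength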
Mdm2 MdmX conf: Mdm2-MdmX complex disruptors, retested hits, confirmation, luminescence, single concentration; shares compounds with Mdm2 MdmX PPI; Mdm2-MdmX binding, luminescent assay; inhibition, % at 8 µM; 55% of 10,000 active; in the data active means inhibition above about 40%
Full FLuc ctr: full-length luciferase signal inhibition, confirmation, counter-screen for Mdm2/MdmX interaction inhibitor project, cell-based, single concentration, SaOS-2; shares compounds with Mdm2 MdmX PPI; SaOS-2 full-length luciferase counterscreen, luminescence; inhibition, % at 8 µM; 77% of 6,200 active; AID 504607, 2011;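 active means mean inhibition at 8 µM reaching about 37%, which flags the compound as non-specific, limit read from the data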;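 further: p53-null SaOS-2 cells with luciferase driven by a doxycycline-inducible promoter; compound on cells about two nights before reading with doxycycline added after day one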
Numbers stand for hits; 0 = inactive; ? = inconclusive; - = no result given.

SMILES	KKLEB tox	HSP90 refold inh	Mdm2 MdmX PPI	CF NFkB block	Peg3 promoter	LGR2 antag	Mdm2 MdmX conf	Full FLuc ctr
COc1cc(-c2nnc(SCC(=O)N(Cc3ccccc3)C(C)(C)C)o2)cc(OC)c1OC	0	0	51	0	0	-	42	91
C[C@H](CO)N1C[C@H](C)[C@H](CN(C)C(=O)C2CCOCC2)Oc2cc(C3=CCCCC3)ccc2S1(=O)=O	-	-	-	-	-	0	-	-
CCC(=O)Nc1ccc2c(c1)C(=O)N(C)C[C@H](OC)[C@@H](C)CN(C(=O)CC1CC1)[C@@H](C)CO2	-	-	-	-	-	0	-	-
CC(Nc1nc(-c2ccncc2)nc2ccccc12)c1ccccc1 (stereo not drawn)	0	0	0	0	0	0	-	-
CC(C)(CO)NCc1c(OCc2ccc(Cl)cc2)ccc2ccccc12	0	0	55	0	54	0	0	-
CSc1c(CC(=O)Nc2ccccc2)n(Cc2ccccc2)c2ccccc12	0	0	59.6	0	0	-	0	-
Cc1ccc(C)c(-c2nnc(NC(=O)Cc3ccc(F)cc3)o2)c1	0	0	51.9	0	0	-	0	-
COc1ccc2c(c1)c(/C=N/Nc1nc3ccccc3[nH]1)c(C)n2C	0	0	93	0	0	59	0	68
Cc1cc(C(=O)NCCN2CCN(c3cccc(Cl)c3)CC2)n(-c2ccccc2)n1	0	0	53	0	0	0	59	62
O=C(COc1c(Br)cc(Br)c2cccnc12)N1CCCCC1	0	0	0	0	0	0	-	-
CCCC[C@@H](CN[C@H](C)CNC)NCC1CCC(C(C)(C)C)CC1 (stereo partly drawn)	-	0	100	-	-	0	97	56
O=c1ccc2ccc(Oc3ccc([N+](=O)[O-])cc3[N+](=O)[O-])cc2o1	-	0	58	-	-	-	60	72
CC(C)c1c(C(=O)N/N=C/c2ccc(Cl)cc2Cl)nnn1-c1nonc1N	0	0	0	0	0	0	-	-
C[C@H](CO)N1C[C@H](C)[C@H](CN(C)Cc2ccc(Oc3ccccc3)cc2)Oc2ccc(NC(=O)Nc3ccc4c(c3)OCO4)cc2C1=O	-	-	-	-	-	0	-	-
COc1cc(OC)cc(-c2c(-c3cccs3)c3cc(-c4ccc(C(N)=O)cc4)ccc3n2C)c1	0	-	85.5	0	0	0	0	-
O=C(N/N=C/c1cccc([N+](=O)[O-])c1)c1cccs1	0	0	0	0	0	0	-	-
CC(C)NC(=O)N(C)C[C@H]1OCCCC[C@H](C)Oc2ccc(NS(=O)(=O)c3ccc(Cl)cc3)cc2C(=O)N([C@H](C)CO)C[C@H]1C	-	-	-	-	-	0	-	-
O=C(C[C@H]1C=C[C@@H](NC(=O)c2ccncc2)[C@H](CO)O1)Nc1ccc(-c2ccccc2)cc1	-	-	-	-	-	0	-	-
COc1cc(NC(=O)c2cc(-c3ccccc3)on2)cc(OC)c1OC	0	0	0	0	0	0	-	-
C(=N\Nc1nc(-c2cccnc2)nc2ccccc12)/c1ccccc1	0	0	0	0	0	-	-	-
COC(=O)c1c(C)[nH]c(-c2csc(N)n2)c1C	0	0	65.4	0	0	0	61.0	85.2
Cn1nnnc1SCC(=O)N1CCN(S(=O)(=O)c2ccccc2)CC1	0	0	0	0	0	0	-	-
N=c1n(CCN2CCCCC2)c2ccccc2n1CC(O)COc1ccccc1 (stereo not drawn)	0	0	61.2	0	0	0	0	80.5
COc1ccc(NC(=O)c2c(Nc3ccccc3)sc(C(=O)c3ccc(F)cc3)c2N)cc1	-53.2	0	62.4	0	0	-	0	-
COC(=O)c1cc2sccc2n1Cc1nc(-c2ccc(Cl)cc2)oc1C	0	0	51.5	0	0	-	0	-
SMILES	KKLEB tox	HSP90 refold inh	Mdm2 MdmX PPI	CF NFkB block	Peg3 promoter	LGR2 antag	Mdm2 MdmX conf	Full FLuc ctr
N=c1c2c(-c3ccccc3)c(-c3ccccc3)n(Cc3ccco3)c2ncn1CCCN1CCOCC1	0	0	100.3	0	99.1	?	88.2	56.0
CN(C)CC(=O)N[C@@H]1CC[C@H](CC(=O)O)O[C@@H]1CO	-	-	-	-	-	0	-	-
COc1ccc(Cl)cc1NC(=O)CC(=O)Nc1cc(Cl)ccc1OC	0	0	65.8	0	0	0	0	-
Cc1cc(C)n(-c2nc(NCCN(C)C)c3c4c(sc3n2)CCCC4)n1	0	0	99.7	0	103.0	0	88.8	0
O=C(Nc1ccc(N2CCOCC2)cc1)Nc1ccc2nc(-c3ccco3)c(-c3ccco3)nc2c1	0	0	61.3	69.8	0	-	40.9	60.6
COc1cccc(/C=C/c2ccc3cccc(O)c3n2)c1OC	0	0	70.1	0	89.8	0	0	-
O=c1nc(Nc2ccc(OCc3ccccc3)cc2)sc2ncccc12	0	0	69.3	0	0	0	82.1	0
O=C(NCc1cc(C(F)(F)F)ccc1Cl)c1cccc2c1C(=O)c1ccc(Cl)cc1S2(=O)=O	-	-	54	-	-	0	0	-
O=C(c1cnn2c(C(F)(F)F)cc(-c3ccc4c(c3)OCO4)nc12)N1CCCCC1	0	0	0	0	0	-	-	-
COc1ccc(CN(C)C[C@H]2Oc3ccc(NC(=O)C4CC4)cc3CC(=O)N([C@H](C)CO)C[C@@H]2C)cc1	-	-	-	-	-	0	-	-
CS(=O)(=O)c1nc(-c2ccc(Br)cc2)cc(-c2ccccc2)c1C#N	-66.2	0	100.5	80.5	112.6	-	76.1	51.5
COc1ccc(C(=O)NCCNC(=O)c2ccccn2)cc1	0	0	0	0	0	0	-	-
COc1ccc(S(=O)(=O)Nc2ccc3c(c2)C(=O)N([C@@H](C)CO)C[C@H](C)[C@H](CN(C)S(=O)(=O)c2cn(C)cn2)O3)cc1	-	-	-	-	-	0	-	-
CC12CNCC(C)(CN(C(c3ccccc3)c3ccccc3)C1)C2	0	0	95.9	0	81.2	-	46.7	63.3
CCN(CC)CCN(Cc1cc2cc(C)cc(C)c2[nH]c1=O)C(=S)NCc1ccco1	0	0	0	0	0	0	-	-
COc1ccc(-c2cc(C(=O)Nc3cc(Br)ccc3O)no2)cc1	0	0	82.6	0	0	0	0	101.0
CC(C(=O)N1CCN(Cc2ccccc2)CC1)c1ccc([N+](=O)[O-])cc1 (stereo not drawn)	0	0	0	0	0	0	-	-
C[C@@H]1CN([C@H](C)CO)S(=O)(=O)c2ccc(C#CCN(C)C)cc2O[C@H]1CN(C)Cc1cccnc1	-	-	-	-	-	0	-	-
O=[N+]([O-])c1cc(S(=O)(=O)Nc2cccc(Cl)c2)ccc1N/N=C/c1ccc(N2CCOCC2)cc1	0	0	84.1	0	0	0	0	-

Screens as filed in PubChem.
